The OligoGym collection

biological target: GTF2H5; assay: pooled miR-30 sensor sort-seq; sequence = guide strand; conditions: shRNA
Further: reference of the scale not given here.

| Sequence | sensor-assay potency score (higher = more potent) |
| --- | --- |
| TGAATGATGAACTTCTTCCCCA | -0.103 |
| TTCTGCTATTACAAAGACGTGA | -0.0161 |
| TAATTCACCCACTCGCTCCTGG | 0.481 |
| TACAGCAGAAACTGCTTCATGG | -0.967 |
| TTAATTCACCCACTCGCTCCTG | -0.542 |

biological target: GUCY2F; assay: as above; conditions: shRNA

| Sequence | sensor-assay potency score (higher = more potent) |
| --- | --- |
| TTTCACATCTTGATTTGTCAGT | -0.489 |
| TTGGTCGTTGTTCTGCAGCCTC | -0.834 |
| TAGATGGTTCCAAACAACGGTG | -1.15 |
| TGAAGAATTGTAACAGTGCTGA | -0.218 |
| TAATCTGGAAGCTTACACTGGC | 0.71 |
| TTATAAAGTAAGCAAATCCATT | -1.1 |
| TTGAATTGTAGATGGTTCCAAA | -0.33 |
| TAATATTGGTCTTCTTCCCTTT | -0.067 |
| TAAATTGAATTGTAGATGGTTC | -0.461 |
| TAATGGTCAACACTGCATCATA | -1.31 |
| TTCCATTTCCATTTGAATCTGT | 0.512 |
| TTGAAGAATTGTAACAGTGCTG | 0.627 |
